In PubChem BioAssay AID1508600 (Functional Genomics Laboratory (NCATS/FGL), 2020):
Screen size: about 53,000 sequences; about 3,700 (7%) were called active. Many of the other results were omitted from the sample, so actives are more common in it than they were. Unmarked numbers belong to inactive results.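 The calls were made as follows: active = gene knockdowns whose robust z-score for IL-1 alpha signal is at least 2 or at most -2, so actives lie on both sides; inactive = the rest.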

Assay: Components of the Cytosolic LPS Sensing Pathway: Gene Identification via Genome-wide siRNA Screen;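 also: robust z of the log signal after scaling to non-targeting control siRNA wells of the plate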
Conditions: RAW264.7 macrophages, IL-1a HTRF, actives lie on both sides, screened at 100 nM (by protocol), cells primed 5 h with Pam3CSK4 first
Outline: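 RAW264.7 mouse macrophages reverse-transfected with single siRNAs (100 nM final) for 48h, primed with Pam3CSK4 for 5 hours, then transfected with LipidA for 24 hour. Supernatant IL-1a read by HTRF; values normalized to negative-control median, log-transformed robust z-scores.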
GGUAUAGUUAAAGUGAGAGTT against Sp8 showed a z-score of -0.883.
Work on CGGACACACUUUGUUAUUATT against 4833420G17Rik yielded a z-score of 0.198.
With GGACUACCUGUGUAUGCUCTT against Dcaf12l1 the z-score was 1.3.
With GGUUCUGAGUAUUUAAAGCTT against Nt5dc3 the z-score was 2.21 (active).
GGAAGAGUUGGAGAAAAUUTT against Tex46 gave a z-score of 2.
In the case of CCGCGUCUGUAUUUGAUAUTT against Sccpdh, the z-score is reported as 1.68.
With GGAGCUAGCUAGAACAAGUTT against Slmap the z-score was 1.58.
Work on GAAGUGAUGCUGCUAGUAGTT against A030005L19Rik yielded a z-score of -2.
Sequence GGGAUAACACUCCUGUUUUTT against F630111L10Rik has a z-score of -1.06.
Work on GGAUCCAAGGCAAAGAUGUTT against Fto yielded a z-score of 1.73.
With CCUCCACUAUACGGUAAGUTT against Pla2g2c the z-score was -3.37 (active).
GCUGGAUGGCCGUUUCAAATT against Fancd2os showed a z-score of -0.00925.
For GGUGGAACAGUGGAAUUCGTT against Grhpr, the z-score was 2.41 (active).
In the case of CCUGGUACAAUCAAACUGCTT against Rnf222, the z-score is reported as 0.516.
GGAUGUCUAGUUAUACAUUTT against Mbd3l1 showed a z-score of 1.21.
Work on GGAAAAUGCUCACAUAGUGTT against Pak1ip1 yielded a z-score of 0.442.
For GGACUAUUUGCUGAUGGACTT against Trpc6, the z-score was 2.74 (active).
In the case of CGACUACCUGGAUAUCUACTT against Efna2, the z-score is reported as -0.292.
Work on CCGUGGAUUGUGGAAUAAUTT against Xpnpep3 yielded a z-score of -1.39.
Sequence GGAAAGGAGUCUGCCAGCUTT against Tef has a z-score of -1.29.
In the case of GGAAGAGGACAACCAGCUCTT against Cd82, the z-score is reported as 0.59.
GGGACCAUUCUGAAGAUGATT against Acot7 showed a z-score of -1.76.
With CCCUGUUAAGGAAUGCAAATT against Chil1 the z-score was 0.367.
“GGCACCUUUCAACGUAACCTT against Ntn3” showed a z-score of 1.32.
For GGACAUCGGAUUCUACACCTT against Psg19, the z-score was 0.531.
Work on GGAGAAGCUGUUUGUUCUGTT against Ftcd yielded a z-score of 0.507.
Work on GGCCAUUUCUUUCAUAGAUTT against Dusp6 yielded a z-score of 0.509.
In the case of GGCAGUUAGUAAGUUUAAATT against Eif5a2, the z-score is reported as 1.22.
For GGAAUAUGCUGCAAAAAUCTT against Camk2g, the z-score was -1.58.
In the case of GCCUCAUUUGAUCAAUGUCTT against Actr2, the z-score is reported as 1.86.
Sequence GGACCAGCCAUACCUGUGATT against Ndufa7 has a z-score of -1.93.
GGACCUAAACUGUCAGGAGTT against Eif3g showed a z-score of 0.15.
Sequence GGCAGCUGUUAUGCUUUUCTT against Cd302 has a z-score of 0.822.
For GGACCACUCCAAGAGUUCUTT against Ncapd3, the z-score was 2.88 (active).
In the case of GCAGGACAACCAGCUGGUATT against Tmem107, the z-score is reported as 3.43 (active).
With GCUAUAGAUUGGCUUUAUGTT against Depdc1a the z-score was 0.727.
GGUUGUGGUCUUUGUUCUGTT against Olfr923 showed a z-score of -1.11.
GGAACUUUUCAUCCUGAAGTT against Fgl1 showed a z-score of 0.0919.
Work on GGACACUAUACAAAUUUCGTT against Fank1 yielded a z-score of -0.109.
With CUCAAAAUCUGGUGAUAAATT against Adam34 the z-score was 2.66 (active).
Sequence CCUUACAUGUUGACUACCCTT against Rnase13 has a z-score of 0.403.
With GGUACUGAGGUGAGCCUCUTT against Myocd the z-score was -2.45 (active).
Sequence GGGAAAAUGGCUUAACCGUTT against Siglecg has a z-score of 0.703.
In the case of GGCCCAGCAAAAAAAGAAGTT against Usp46, the z-score is reported as -0.397.
With GCCCAUUAAUGGGAUAUAATT against Ccdc134 the z-score was 0.148.
With GGAUCAUAAAAAGAAUCACTT against Gpr21 the z-score was 0.851.
Sequence GGCCCUGUGUUUAUCAAAGTT against Cntn3 has a z-score of 0.814.
GCCACGACACGAUGACAUATT against Plcxd1 showed a z-score of 0.918.
Work on CCUCUUGAGGUCUCGUCAATT against Fam221b yielded a z-score of -0.0968.
With CGGCAUCAUUCAUUCAUUATT against Pacrgl the z-score was 2.01 (active).
Work on GGUUGAAGUCUAUUCUCGATT against Trap1 yielded a z-score of -0.139.
Work on GGCAACUUUGAAGUCUUGATT against Dntt yielded a z-score of -0.488.
GCUGUUACCCUUAUGCAGCTT against Supt7l showed a z-score of 0.486.
GGUGCUGGAUGAAUUUGGGTT against Zp1 showed a z-score of -0.416.
